From PMC9911399, “Two distinct binding modes provide the RNA-binding protein RbFox with extraordinary sequence specificity”
Numbering of substitutions follows the chain as printed; changes in the protein carry UniProt numbers. Whole data set: some 16,000 sequences, median “ka relative to ugcaugu” near 0.0091, cut for the highest 2% near 0.032. This is one part of a sample in which the highest values are shown more often than they occur.

B1: UACAUAC (DNA:RNA)
RNA: GGGAGACCGGAAUUCAGAUUGUCCUACAUACUUAAAUCCCGUCGUAGCCACCA
DNA 1: CAATCTGAATTCCGGTCTCCC
DNA 2: TGGTGGCTACGACGGGATT
B2: GGUAUUA (DNA:RNA)
RNA: B1 RNA with U25G, A26G, C27U, A30U, C31A
DNA 1: CAATCTGAATTCCGGTCTCCC
DNA 2: TGGTGGCTACGACGGGATT
B3: GGUAAUG (DNA:RNA)
RNA: B1 RNA with U25G, A26G, C27U, U29A, A30U, C31G
DNA 1: CAATCTGAATTCCGGTCTCCC
DNA 2: TGGTGGCTACGACGGGATT
B4: UUAGUUG (DNA:RNA)
RNA: B1 RNA with A26U, C27A, A28G, A30U, C31G
DNA 1: CAATCTGAATTCCGGTCTCCC
DNA 2: TGGTGGCTACGACGGGATT
B5: AUGCCAC (DNA:RNA)
RNA: B1 RNA with U25A, A26U, C27G, A28C, U29C
DNA 1: CAATCTGAATTCCGGTCTCCC
DNA 2: TGGTGGCTACGACGGGATT
B6: GUUACCC (DNA:RNA)
RNA: B1 RNA with U25G, A26U, C27U, U29C, A30C
DNA 1: CAATCTGAATTCCGGTCTCCC
DNA 2: TGGTGGCTACGACGGGATT
B7: UGGGGCG (DNA:RNA)
RNA: B1 RNA with A26G, C27G, A28G, U29G, A30C, C31G
DNA 1: CAATCTGAATTCCGGTCTCCC
DNA 2: TGGTGGCTACGACGGGATT
B8: CCUGGUG (DNA:RNA)
RNA: GGGAGACCGGAAUUCAGAUUGUCCCCUGGUGUUAAAUCCCGUCGUAGCCACCA
DNA 1: CAATCTGAATTCCGGTCTCCC
DNA 2: TGGTGGCTACGACGGGATT
B9: UGGUGCU (DNA:RNA)
RNA: B8 RNA with C25U, C26G, U27G, G28U, U30C, G31U
DNA 1: CAATCTGAATTCCGGTCTCCC
DNA 2: TGGTGGCTACGACGGGATT
B10: UGGGCGU (DNA:RNA)
RNA: B8 RNA with C25U, C26G, U27G, G29C, U30G, G31U
DNA 1: CAATCTGAATTCCGGTCTCCC
DNA 2: TGGTGGCTACGACGGGATT
B11: UGGCGUU (DNA:RNA)
RNA: B8 RNA with C25U, C26G, U27G, G28C, G31U
DNA 1: CAATCTGAATTCCGGTCTCCC
DNA 2: TGGTGGCTACGACGGGATT
B12: CCCUGGG (DNA:RNA)
RNA: B8 RNA with U27C, G28U, U30G
DNA 1: CAATCTGAATTCCGGTCTCCC
DNA 2: TGGTGGCTACGACGGGATT
B13: CUGGGUG (DNA:RNA)
RNA: B8 RNA with C26U, U27G
DNA 1: CAATCTGAATTCCGGTCTCCC
DNA 2: TGGTGGCTACGACGGGATT
B14: UGGGUGC (DNA:RNA)
RNA: B1 RNA with A26G, C27G, A28G, A30G
DNA 1: CAATCTGAATTCCGGTCTCCC
DNA 2: TGGTGGCTACGACGGGATT
B15: UGGGUGA (DNA:RNA)
RNA: B1 RNA with A26G, C27G, A28G, A30G, C31A
DNA 1: CAATCTGAATTCCGGTCTCCC
DNA 2: TGGTGGCTACGACGGGATT

Molecular target: T1, RBFOX1 RRM (Homo sapiens, UniProt Q9NWB1 109-208)
T1 sequence: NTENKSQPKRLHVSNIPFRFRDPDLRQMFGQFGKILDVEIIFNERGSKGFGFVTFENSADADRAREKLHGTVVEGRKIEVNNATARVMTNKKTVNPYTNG
Assay: EMSA; HiTS-Eq, 1 nM pool, 10 min; buffer printed only for the single-RNA assays: 10 mM Tris pH 7.5, 150 mM NaCl, 3.4 mM EDTA, 0.001% NP-40, 30 C
Settings: tags: His6 N-terminal (pET28a); label: 5' 32P
How it was run: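 These values rest on relative association constants, computed from read-count changes of each RNA species versus the control reaction and normalised to the cognate motif. Reads came from free RNA recovered by 8% native PAGE after purified RbFox RRM (wild type or mutant) at increasing concentrations was equilibrated for 10 min in 50 µL with 1 nM of a 5′-radiolabelled pool with 7 randomized nucleotides and DNA-annealed flanks.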

Row | Binder | binding signal
1 | B1 | 0.00108 KA relative to UGCAUGU
2 | B2 | 0.00455 KA relative to UGCAUGU
3 | B3 | 0.0152 KA relative to UGCAUGU
4 | B4 | 0.0187 KA relative to UGCAUGU
5 | B5 | 0.0065 KA relative to UGCAUGU
6 | B6 | 0.0047 KA relative to UGCAUGU
7 | B7 | 0.0294 KA relative to UGCAUGU
8 | B8 | 0.0199 KA relative to UGCAUGU
9 | B9 | 0.0292 KA relative to UGCAUGU
10 | B10 | 0.0388 KA relative to UGCAUGU
11 | B11 | 0.0221 KA relative to UGCAUGU
12 | B12 | 0.00714 KA relative to UGCAUGU
13 | B13 | 0.0408 KA relative to UGCAUGU
14 | B14 | 0.0429 KA relative to UGCAUGU
15 | B15 | 0.0273 KA relative to UGCAUGU
